Test results from ChEMBL document CHEMBL3433997, “St. Jude Leishmania screening dataset” (2016).

Assays:
Format in all cases: functional
[1] = target: Solute carrier family 2, facilitated glucose transporter member 1 (Homo sapiens) (UniProt P11166); assay: ST_JUDE_LEISH: Cytotoxicity at 2uM final concentration against transgenic Leishmania Mexicana promastigotes LmGLUT1 that are glucose transport deficient and complemented with the human glucose transporter GLUT1. Activity is measured by DNA content using SYBR green in vitro
[2] = target: Hexose transporter 1 (Plasmodium falciparum) (UniProt O97467); assay: ST_JUDE_LEISH: Cytotoxicity at 2uM final concentration against transgenic Leishmania Mexicana promastigotes LmPfHT that are glucose transport deficient and complemented with the Plasmodium falciparum hexose transporter. Activity is measured by DNA content using SYBR green in vitro
[3] = target: Glucose transporter (Leishmania mexicana) (UniProt O61059); assay: ST_JUDE_LEISH: Cytotoxicity at 2uM final concentration against transgenic Leishmania Mexicana promastigotes LmGT2 that are glucose transport deficient and complemented with the L. Mexicana glucose transporter 2. Activity is measured by DNA content using SYBR green in vitro

Chain of Solute carrier family 2, facilitated glucose transporter member 1 (Homo sapiens) (P11166 whole entry): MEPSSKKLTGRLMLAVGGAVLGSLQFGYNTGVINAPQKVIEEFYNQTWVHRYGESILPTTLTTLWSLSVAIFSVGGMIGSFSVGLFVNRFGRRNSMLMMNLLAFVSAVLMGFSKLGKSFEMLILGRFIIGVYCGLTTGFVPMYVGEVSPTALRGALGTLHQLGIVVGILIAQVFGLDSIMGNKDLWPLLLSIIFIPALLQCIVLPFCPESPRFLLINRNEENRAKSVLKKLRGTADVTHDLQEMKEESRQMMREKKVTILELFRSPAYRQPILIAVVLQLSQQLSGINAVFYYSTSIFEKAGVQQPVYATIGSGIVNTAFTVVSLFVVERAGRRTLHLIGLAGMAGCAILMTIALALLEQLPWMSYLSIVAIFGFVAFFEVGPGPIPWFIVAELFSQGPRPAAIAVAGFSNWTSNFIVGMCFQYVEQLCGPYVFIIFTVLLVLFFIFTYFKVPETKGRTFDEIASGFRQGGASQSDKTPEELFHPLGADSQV

CN1CCC[C@@H](Oc2cc3c(cc2Br)CCN3C(=O)Nc2ccc(-c3ccncc3)c(Cl)c2)C1
inhibition [1]: 2.29%
inhibition [2]: 2.77%
inhibition [3]: 0.42%

O=C(C=Cc1ccc(Br)cc1)N1CCC(CCN2CCC(c3c[nH]c4ccccc34)CC2)CC1
inhibition [1]: 4.46%
inhibition [2]: 8.48%
inhibition [3]: 4.25%

Clc1ccc2c(NCc3ccccn3)ccnc2c1
inhibition [1]: 9.87%
inhibition [2]: 10.9%
inhibition [3]: 4.77%

c1ccc(C(c2ccccc2)N2CCN(C(c3cccnc3)c3nnnn3C3CCCC3)CC2)cc1 (stereo unspecified)
inhibition [1]: 4.64%
inhibition [2]: -0.82%
inhibition [3]: -1.23%

COc1ccc(-c2cc(C(=O)N[C@@H](Cc3ccccc3)C(=O)NCCN3CCCCC3)ccc2O)cc1
inhibition [1]: 5.18%
inhibition [2]: 2.26%
inhibition [3]: 4.04%

Oc1ccc(CCNc2nc(NCCCOc3cc(CN4CCCCC4)ccc3F)nc(N3CCNCC3)n2)cc1
inhibition [1]: 1.98%
inhibition [2]: 4.72%
inhibition [3]: 5.14%

CO/C(=C\C=C\c1cc2cc(Cl)c(Cl)cc2[nH]1)C(=O)NC1CC(C)N(C)C(C)C1 (stereo unspecified)
inhibition [1]: -2.9%
inhibition [2]: -0.97%
inhibition [3]: -1.43%

Cn1nccc1C(=O)NCCNCc1ccc(-c2ccc(-c3nc4cc(F)ccc4[nH]3)cc2)cc1
inhibition [1]: 1.91%
inhibition [2]: 4.48%
inhibition [3]: 5.68%

CC1(C)NC(N)=NC(=N)N1OCCCOc1cccc(Cl)c1
inhibition [1]: 3.04%
inhibition [2]: 5.38%
inhibition [3]: 2.82%

COc1ccc(-c2nonc2NC(=O)c2cccc(Cl)c2)cc1OC
inhibition [1]: 4.3%
inhibition [2]: 1.03%
inhibition [3]: 1.34%

O=C(Nc1ccc(Cl)cc1)c1ccc(CN2CCCN(Cc3ccccc3)CC2)cc1
inhibition [1]: 1.68%
inhibition [2]: 3.72%
inhibition [3]: 1.45%

S=C(NCCCCCN1CCC(c2c[nH]c3ccccc23)CC1)Nc1cccc(I)c1
inhibition [1]: 0.7%
inhibition [2]: 1.62%
inhibition [3]: -1.76%

COc1ccc(N2CCN(CCCCNC(=O)c3ccc(/C=C/c4ccc(Cl)c(Cl)c4)cc3)CC2)c(OC)c1
inhibition [1]: -0.28%
inhibition [2]: 1.71%
inhibition [3]: 2.02%

O=C1NC(c2ccccc2)C2(CCN(CC(O)COc3cccc4ncccc34)CC2)O1 (stereo unspecified)
inhibition [1]: 2.46%
inhibition [2]: 3.19%
inhibition [3]: 1.26%

CC(C)Cn1c(Sc2ccc(C#N)c([N+](=O)[O-])c2)nnc1-c1cccc(Cl)c1
inhibition [1]: 12.7%
inhibition [2]: 12.4%
inhibition [3]: 9.62%

COc1cc2c(cc1OCCN1CCC(N3CCCCC3)CC1)N(C(=O)/C=C/c1ccccc1OC(F)(F)F)CC2
inhibition [1]: 2.32%
inhibition [2]: 5.04%
inhibition [3]: 3.58%

CCCCN1CCN(c2cc(NS(=O)(=O)c3cccc(C(=O)Nc4ccc(C(F)(F)F)cc4)c3)ccc2OC)CC1
inhibition [1]: 0.33%
inhibition [2]: -1.12%
inhibition [3]: -1.22%

COc1ccc(NC(=O)[C@H](Cc2ccccc2)Nc2cc(C)nc(NCCc3ccc(F)cc3)n2)cc1
inhibition [1]: 11.8%
inhibition [2]: 13%
inhibition [3]: 10%

CCCCCC(=O)N1CCOC(CCN2CCC(c3ccccc3)CC2)(c2ccc(Cl)c(Cl)c2)C1 (stereo unspecified)
inhibition [1]: 2.57%
inhibition [2]: 3.27%
inhibition [3]: 0.92%

c1ccc(CN2CCN(c3cc(-c4cncc(-c5ccccc5)c4)nc(-c4ccccc4)n3)CC2)cc1
inhibition [1]: 1.99%
inhibition [2]: 2.26%
inhibition [3]: 1.99%

COc1ccccc1N1CCN(Cc2c(NC(C)=O)sc(C)c2C)CC1
inhibition [1]: 0.73%
inhibition [2]: 0.56%
inhibition [3]: 1.44%

CN1CCC(C(=O)N(Cc2ccc(-c3ccc(CNCCc4ccccc4)cn3)cc2)Cc2cccc(F)c2)CC1
inhibition [1]: 3.52%
inhibition [2]: 0.98%
inhibition [3]: 4.08%

CCN1C(=O)N(CCC(C)C)C2(CCN(Cc3ccc(OC)cc3O)CC2)C1=O
inhibition [1]: 5.4%
inhibition [2]: 3.01%
inhibition [3]: 3%

O=C(/C=C/c1ccc(Cl)c(Cl)c1)NCCCCCN1CCCN(C(=O)Nc2ccc(Cl)cc2)CC1
inhibition [1]: 0.39%
inhibition [2]: -0.48%
inhibition [3]: 0.01%

CC1CN(c2cnn(Cc3cccc(NC(=O)Nc4cccc(C(F)(F)F)c4)c3)c(=O)c2Cl)CC(C)N1 (stereo unspecified)
inhibition [1]: 10.7%
inhibition [2]: 8.17%
inhibition [3]: 7.73%

NCc1ccc(CNCc2cccc(-c3ccc(-c4nc5ccccc5[nH]4)cc3)c2)cc1
inhibition [1]: 13.5%
inhibition [2]: 11.8%
inhibition [3]: 12.4%

CCn1c(Cc2ccccc2)nnc1SCC(=O)N1c2ccccc2Sc2ccccc21
inhibition [1]: 4.01%
inhibition [2]: 3.52%
inhibition [3]: 2.39%

CC(C)(C)c1ccc(NC(=O)c2cccc(CN3CCCN(Cc4cccc(C#N)c4)CC3)c2)cc1
inhibition [1]: 5.1%
inhibition [2]: 1.26%
inhibition [3]: 0.63%

C=CCc1cccc(C)c1OCCCON1C(=N)N=C(N)NC1(C)C
inhibition [1]: 1.09%
inhibition [2]: 2.76%
inhibition [3]: 1.9%

O=C(Nc1ccc(Cn2ncc(N3CCNCC3)c(Cl)c2=O)cc1)Nc1ccc(-c2ccccc2)cc1
inhibition [1]: 4.36%
inhibition [2]: 2.78%
inhibition [3]: -0.78%

O=C(Nc1cccc(-c2ccc(-c3nc4cc(C(F)(F)F)ccc4[nH]3)cc2)c1)c1ccoc1
inhibition [1]: -0.21%
inhibition [2]: 1.44%
inhibition [3]: 0.98%

CC(C)CCN1CCCN(Cc2cccc(NC(=O)c3ccc(-c4ccccc4)cc3)c2)CC1
inhibition [1]: 2.17%
inhibition [2]: 0.14%
inhibition [3]: -0.09%
